In PubChem BioAssay (EPA / NIEHS):
Results filed as inconclusive are left out. Some structures have more than one record in an assay (separate samples or runs), and their calls can disagree. Active and inactive are the calls of the source. Rule for the calls, unless noted: active = hit-call score of the fitted dose curve at least 0.9, where 1 is the maximum; inconclusive = response in the unintended direction; inactive = score below 0.9.

Tests used:
[1] = ATG_GRE_CIS: Attagene CIS-FACTORIAL HepG2 Assay for human Glucocorticoid Response Elements (GRE) (AID 2282947; active = hit-call score of the fitted dose curve at least 0.9, where 1 is the maximum; inactive = score below 0.9); settings: HepG2 GRE cis-reporter, Attagene multiplex mRNA; actives raise or lower the signal
Method in brief: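 Following 24 h chemical exposure of transiently transfected HepG2 cells, total RNA was reverse-transcribed and reporter cDNA amplified, fluorescently labelled and sized by capillary electrophoresis. Signal gain or loss was fitted relative to DMSO vehicle.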

[2] = ATG_VDRE_CIS: Attagene CIS-FACTORIAL HepG2 Assay for human Vitamin D Receptor Element (VDRE) (AID 2282968; active = hit-call score of the fitted dose curve at least 0.9, where 1 is the maximum; inactive = score below 0.9); settings: HepG2 VDRE cis-reporter transcription, actives raise or lower the signal
Method in brief: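 RT-PCR/CE readout of reporter mRNA; HepG2, transient transfection, 24 h dosing; DMSO baseline; bidirectional analysis.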

[3] = ATG_M_19_TRANS: Attagene TRANS-FACTORIAL HepG2 Assay for M19 Transcription Factor (Internal Marker) (AID 2282974); settings: HepG2 Attagene TRANS-FACTORIAL M19 internal marker reporter
Method in brief: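 Transfected HepG2 (GAL4-UAS MRTUs), 24 h compound, TriZol RNA, DNase-treated RT, reporter PCR, FAM label, HpaI digest, CE fluorescence; gain vs DMSO.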

[4] = ATG_GAL4_TRANS: Attagene TRANS-FACTORIAL HepG2 Assay for GAL4 (Internal Marker) (AID 2282976); settings: HepG2 Attagene TRANS GAL4 internal marker reporter
Method in brief: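 HepG2 cells transiently transfected with multiplexed GAL4-UAS reporter constructs were dosed for 24 h. Reporter mRNA was measured by RT-PCR, 6-FAM primer extension, HpaI digestion and capillary electrophoresis, and gain of signal was fitted relative to DMSO.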

[5] = target: Glucocorticoid receptor (Homo sapiens) (UniProt P04150); assay: ATG_GR_TRANS: Attagene TRANS-FACTORIAL HepG2 Assay for human Glucocorticoid Receptor (GR) (AID 2282978); settings: HepG2 Attagene TRANS GR reporter, mRNA transcription;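 note: activators score as hits since higher reporter transcript over DMSO is fitted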
Method in brief: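 After 24 h incubation with test chemical, transfected HepG2 cells were lysed for RNA; reporter cDNA was amplified, FAM-labelled, HpaI-digested and sized on a capillary analyser. Signal gain relative to DMSO was scored.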

[6] = target: human Peroxisome Proliferator-activated Receptor delta (PPARd), PPARD (gene 5467) (UniProt Q03181); assay: ATG_PPARd_TRANS: Attagene TRANS-FACTORIAL HepG2 Assay for human Peroxisome Proliferator-activated Receptor delta (PPARd) (AID 2283002)
Method in brief: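 Measured quantity: GAL4-UAS reporter transcript induction in HepG2 after 24 h chemical dosing, with NR-Gal4 chimeras supplied by transient transfection. Detection by RT-PCR and capillary electrophoresis; upward fit against DMSO.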

[7] = TOX21_p53_BLA_p2_viability: Viability Assessment in the Tox21 HCT-116 p53 Agonism Beta-lactamase Assay, Phase 2 (AID 2283591);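 note: compound exposure lasted 16 h at 37 °C; actives lower the ATP signal meaning cytotoxicity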
Method in brief: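 HCT-116 p53-bla cells (4000/well) rested 5 h at 37C, then received compounds in DMSO (217-fold dilution) for 16 h at 37C, 5% CO2. After the CCF4 read, CellTiter-Glo was added; ATP luminescence was read after 30 min at room temperature.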

[8] = TOX21_p53_BLA_p3_viability: Viability Assessment in the Tox21 HCT-116 p53 Agonism Beta-lactamase Assay, Phase 3 (AID 2283593);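 note: cells exposed to compound for 16 h before reading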
Method in brief: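 HCT-116 cells (4000/well) rested 5 h at 37C, then got DMSO compounds by pin tool (217-fold dilution) for 16 h at 37C, 5% CO2. After the bla read, CellTiter-Glo was added and luminescence read at 30 min, room temperature.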

[9] = TOX21_p53_BLA_p4_viability: Viability Assessment in the Tox21 HCT-116 p53 Agonism Beta-lactamase Assay, Phase 4 (AID 2283597);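 note: hits lower the luminescence signal meaning cytotoxicity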
Method in brief: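 HCT116 p53-bla cells (4000/well) rested 5 h at 37C, then received compounds in DMSO (217-fold dilution) for 16 h at 37C, 5% CO2. CellTiter-Glo was added after the CCF4-AM read, and luminescence was read after 30 min at room temperature.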

[10] = CCTE_Harrill_HTTr_Apoptosis_MCF7: CCTE's 6-hour Apoptosis Assessment for the High-Throughput Transcriptomics (HTTr) Platform, in MCF-7 cells cultured in DMEM + 10% fetal bovine serum, Harrill Lab (AID 2284011; active = hit-call score of the fitted dose curve at least 0.9, where 1 is the maximum; inactive = score below 0.9)
Method in brief: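 MCF-7 cells in DMEM + 10% fetal bovine serum were exposed to chemicals for 6 hours over an eight-point dilution series. Caspase-3/7 activation was imaged by high content imaging with CellEvent Caspase 3/7 Green; bidirectional fitting used DMSO as baseline.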

[11] = ATG_ERE_CIS: Attagene CIS-FACTORIAL HepG2 Assay for Estrogen Response Element (ERE) (AID 2282940; active = hit-call score of the fitted dose curve at least 0.9, where 1 is the maximum; inactive = score below 0.9); settings: HepG2 ERE cis-reporter, Attagene RNA transcript; actives raise or lower the signal
Method in brief: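 Human liver cells (HepG2) bearing transiently transfected, promoter-regulated reporter units were exposed 24 h. Reporter mRNA induction was detected by capillary electrophoresis of labelled RT-PCR products and fitted bidirectionally to DMSO.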

[12] = target: Bile acid receptor (Homo sapiens) (UniProt Q96RI1); assay: ATG_IR1_CIS: Attagene CIS-FACTORIAL HepG2 Assay for human Nuclear Receptor Subfamily 1 Group H Member 4 (NR1H4), IR1 submotif (AID 2282946; active = hit-call score of the fitted dose curve at least 0.9, where 1 is the maximum; inactive = score below 0.9); settings: IR1 reporter transcription, actives raise or lower the signal
Method in brief: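 Transient MRTU transfection, HepG2; 24 h dosing; RNA → RT-PCR → 6-FAM primer extension → HpaI digest → capillary electrophoresis fluorescence. Gain/loss of signal fitted relative to DMSO.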

[13] = target: Oxysterols receptor LXR-beta (Homo sapiens) (UniProt P55055); assay: ATG_LXRb_TRANS: Attagene TRANS-FACTORIAL HepG2 Assay for human Liver X Receptor beta (LXRb) (AID 2282981); settings: HepG2 Attagene TRANS GAL4-LXRb reporter, mRNA
Method in brief: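 In this TRANS format, exogenous chimeric NR-Gal4 protein activity, not endogenous factors, drives reporter expression in transfected human HepG2 cells. Exposure lasted 24 h; reporter mRNA was read by fluorescent capillary electrophoresis.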

[14] = target: Hepatocyte nuclear factor 4-alpha (Homo sapiens) (UniProt P41235); assay: ATG_HNF4a_TRANS: Attagene TRANS-FACTORIAL HepG2 Assay for human Hepatocyte Nuclear Factor 4 alpha (HNF4a) (AID 2282982); settings: HepG2 HNF4a transactivation reporter, mRNA readout
Method in brief: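 Cells used were human HepG2, transiently carrying GAL4-UAS reporter units read out against exogenous NR-GAL4 chimeras. Reporter transcript levels after 24 h dosing were quantified by fluorescent RT-PCR and capillary electrophoresis.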

[15] = target: human RAR-related Orphan Receptor beta (RORb), RORB (gene 6096) (UniProt Q92753); assay: ATG_RORb_TRANS: Attagene TRANS-FACTORIAL HepG2 Assay for human RAR-related Orphan Receptor beta (RORb) (AID 2283010)
Method in brief: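 Readout is reporter-gene mRNA induction, detected as fluorescence after RT-PCR and capillary electrophoresis, fitted for gain of signal against DMSO controls. Transiently transfected HepG2 liver cells carrying GAL4-UAS reporter constructs were treated for 24 hours.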

[16] = target: human RAR-related Orphan Receptor gamma (RORg), RORC (gene 6097) (UniProt P51449); assay: ATG_RORg_TRANS: Attagene TRANS-FACTORIAL HepG2 Assay for human RAR-related Orphan Receptor gamma (RORg) (AID 2283011)
Method in brief: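 Readout: reporter transcript induction (RT-PCR, fluorescent primer extension, capillary electrophoresis) after 24 h compound exposure of transiently transfected HepG2 cells carrying a RORg-Gal4 chimera and GAL4-UAS reporters; DMSO served as baseline, with increasing signal fitted.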

[17] = target: human Vitamin D Receptor (VDR), VDR (gene 7421) (UniProt P11473); assay: ATG_VDR_TRANS: Attagene TRANS-FACTORIAL HepG2 Assay for human Vitamin D Receptor (VDR) (AID 2283022)
Method in brief: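 HepG2 cells were transiently transfected with multiple GAL4-UAS reporter units, so signal reflects exogenous chimeric receptor-Gal4 activity. After 24 h compound exposure, reporter mRNA was measured by RT-PCR, fluorescent labelling and capillary electrophoresis, fitted for gain of signal versus DMSO.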

[18] = target: Nuclear receptor subfamily 4 group A member 2 (Homo sapiens) (UniProt P43354); assay: ATG_NURR1_TRANS: Attagene TRANS-FACTORIAL HepG2 Assay for human Nuclear Receptor Related Protein 1 (NURR1) (AID 2282985); settings: HepG2 Attagene TRANS reporter, mRNA readout
Method in brief: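 After 24 h chemical dosing, total RNA from transiently transfected HepG2 cells was reverse-transcribed and reporter cDNA PCR-amplified, FAM-labelled and analysed by capillary electrophoresis. Activity fitted in positive direction, DMSO as negative control.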

[19] = target: Retinoic acid receptor alpha (Homo sapiens) (UniProt P10276); assay: ATG_DR5_RAR_CIS: Attagene CIS-FACTORIAL HepG2 Assay for human Retinoic Acid Receptor Alpha (RARE), DR5 submotif (AID 2282934; active = hit-call score of the fitted dose curve at least 0.9, where 1 is the maximum; inactive = score below 0.9); settings: HepG2 Attagene cis-factorial RARE DR5 reporter, mRNA; actives raise or lower the signal
Method in brief: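 Transfected HepG2 reporter cells are exposed to chemicals for 24 h. Then RNA is extracted and the DR5 element reporter transcript is measured by RT-PCR and capillary electrophoresis, with bidirectional curve fitting relative to DMSO.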

[20] = ATG_M_06_TRANS: Attagene TRANS-FACTORIAL HepG2 Assay for M06 Transcription Factor (Internal Marker) (AID 2282983); settings: HepG2 Attagene TRANS M06 internal marker reporter
Method in brief: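 HepG2 cells transiently transfected with multiplexed GAL4-UAS reporter transcription units; after 24 h compound exposure, reporter mRNA measured by RT-PCR, FAM-labelled primer extension, HpaI digestion and capillary electrophoresis. Gain-of-signal fitted versus DMSO baseline; background control readout.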

Chain of human RAR-related Orphan Receptor beta (RORb), RORB (gene 6096) (Q92753 whole entry, looked up, the tested form may be a part): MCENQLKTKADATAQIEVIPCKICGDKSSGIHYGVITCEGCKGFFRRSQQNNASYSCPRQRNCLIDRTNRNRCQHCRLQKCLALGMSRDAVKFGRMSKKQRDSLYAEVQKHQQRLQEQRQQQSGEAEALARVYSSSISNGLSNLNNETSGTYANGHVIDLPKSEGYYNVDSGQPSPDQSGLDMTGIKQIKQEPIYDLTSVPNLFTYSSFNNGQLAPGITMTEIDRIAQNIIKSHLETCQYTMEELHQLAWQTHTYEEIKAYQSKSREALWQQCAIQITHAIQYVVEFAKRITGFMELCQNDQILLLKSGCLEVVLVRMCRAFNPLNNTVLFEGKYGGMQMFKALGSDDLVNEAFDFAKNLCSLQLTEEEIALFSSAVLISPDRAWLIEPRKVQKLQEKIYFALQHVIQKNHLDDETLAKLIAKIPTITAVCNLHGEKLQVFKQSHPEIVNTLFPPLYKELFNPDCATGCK
Chain of Bile acid receptor (Homo sapiens) (Q96RI1 whole entry, looked up): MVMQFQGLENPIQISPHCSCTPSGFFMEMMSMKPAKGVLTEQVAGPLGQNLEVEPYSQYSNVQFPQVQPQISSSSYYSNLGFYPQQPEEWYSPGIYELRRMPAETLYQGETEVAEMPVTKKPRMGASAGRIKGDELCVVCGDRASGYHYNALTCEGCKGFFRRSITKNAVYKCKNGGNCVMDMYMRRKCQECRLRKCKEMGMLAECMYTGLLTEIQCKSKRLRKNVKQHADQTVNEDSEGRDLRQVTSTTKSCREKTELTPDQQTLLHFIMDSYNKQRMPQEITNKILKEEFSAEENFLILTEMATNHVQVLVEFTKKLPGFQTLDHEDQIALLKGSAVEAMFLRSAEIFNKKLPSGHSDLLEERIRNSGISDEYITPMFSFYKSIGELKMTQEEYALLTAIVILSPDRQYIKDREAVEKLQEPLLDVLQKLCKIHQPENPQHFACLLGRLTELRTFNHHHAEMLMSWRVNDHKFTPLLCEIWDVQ
Chain of Nuclear receptor subfamily 4 group A member 2 (Homo sapiens) (P43354 whole entry, looked up): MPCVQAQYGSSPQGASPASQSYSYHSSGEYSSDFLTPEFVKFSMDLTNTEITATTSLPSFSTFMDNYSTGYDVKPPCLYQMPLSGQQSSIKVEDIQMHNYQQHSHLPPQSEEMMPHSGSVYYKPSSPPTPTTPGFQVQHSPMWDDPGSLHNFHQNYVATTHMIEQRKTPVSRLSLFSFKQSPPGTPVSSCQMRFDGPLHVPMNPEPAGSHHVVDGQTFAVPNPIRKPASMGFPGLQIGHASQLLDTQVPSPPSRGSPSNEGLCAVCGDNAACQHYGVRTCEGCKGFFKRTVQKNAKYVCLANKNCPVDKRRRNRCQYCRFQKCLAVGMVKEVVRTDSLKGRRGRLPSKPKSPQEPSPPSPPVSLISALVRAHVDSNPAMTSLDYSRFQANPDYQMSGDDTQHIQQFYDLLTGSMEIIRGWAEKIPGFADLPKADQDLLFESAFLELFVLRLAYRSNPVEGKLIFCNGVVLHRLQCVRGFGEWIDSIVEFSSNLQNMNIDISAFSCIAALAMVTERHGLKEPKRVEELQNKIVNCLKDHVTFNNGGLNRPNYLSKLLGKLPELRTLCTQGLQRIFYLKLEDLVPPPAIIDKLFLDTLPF
Chain of Oxysterols receptor LXR-beta (Homo sapiens) (P55055 whole entry, looked up, the tested form may be a part): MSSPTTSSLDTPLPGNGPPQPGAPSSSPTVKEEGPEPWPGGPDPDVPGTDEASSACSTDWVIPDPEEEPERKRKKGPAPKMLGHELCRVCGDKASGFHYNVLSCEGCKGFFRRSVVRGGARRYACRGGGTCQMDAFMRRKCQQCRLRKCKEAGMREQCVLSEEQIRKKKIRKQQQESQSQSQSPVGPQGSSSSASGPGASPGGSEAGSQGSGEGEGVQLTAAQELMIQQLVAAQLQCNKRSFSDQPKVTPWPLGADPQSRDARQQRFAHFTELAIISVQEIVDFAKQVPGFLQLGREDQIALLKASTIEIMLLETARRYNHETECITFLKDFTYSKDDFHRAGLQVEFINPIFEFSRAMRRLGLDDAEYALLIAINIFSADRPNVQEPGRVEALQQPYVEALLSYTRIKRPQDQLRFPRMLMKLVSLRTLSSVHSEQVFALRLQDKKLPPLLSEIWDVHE
Chain of Hepatocyte nuclear factor 4-alpha (Homo sapiens) (P41235 whole entry, looked up, the tested form may be a part): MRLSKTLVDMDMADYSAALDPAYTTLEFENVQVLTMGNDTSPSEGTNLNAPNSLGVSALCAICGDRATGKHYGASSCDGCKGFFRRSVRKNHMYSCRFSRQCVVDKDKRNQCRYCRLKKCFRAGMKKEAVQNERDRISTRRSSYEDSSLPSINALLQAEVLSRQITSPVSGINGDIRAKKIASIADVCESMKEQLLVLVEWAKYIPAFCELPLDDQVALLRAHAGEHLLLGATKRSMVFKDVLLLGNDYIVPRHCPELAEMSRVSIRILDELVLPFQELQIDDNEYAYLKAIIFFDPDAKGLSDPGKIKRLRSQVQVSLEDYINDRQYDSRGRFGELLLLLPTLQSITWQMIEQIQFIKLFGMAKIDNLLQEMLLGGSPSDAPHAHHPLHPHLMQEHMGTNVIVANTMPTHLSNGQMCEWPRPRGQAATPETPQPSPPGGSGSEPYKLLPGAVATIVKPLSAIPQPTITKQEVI
Chain of Retinoic acid receptor alpha (Homo sapiens) (P10276 whole entry, looked up): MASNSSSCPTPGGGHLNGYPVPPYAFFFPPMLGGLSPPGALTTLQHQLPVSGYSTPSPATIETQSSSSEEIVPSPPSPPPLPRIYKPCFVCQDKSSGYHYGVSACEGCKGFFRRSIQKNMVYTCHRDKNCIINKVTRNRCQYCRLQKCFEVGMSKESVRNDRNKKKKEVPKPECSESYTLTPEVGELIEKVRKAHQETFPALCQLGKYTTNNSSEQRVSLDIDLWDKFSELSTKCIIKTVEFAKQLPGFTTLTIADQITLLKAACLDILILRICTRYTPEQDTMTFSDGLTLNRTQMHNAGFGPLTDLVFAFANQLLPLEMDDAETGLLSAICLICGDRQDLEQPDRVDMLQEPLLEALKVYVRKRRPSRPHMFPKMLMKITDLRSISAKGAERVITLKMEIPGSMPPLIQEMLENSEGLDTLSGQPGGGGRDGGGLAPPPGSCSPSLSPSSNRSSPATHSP
Chain of human RAR-related Orphan Receptor gamma (RORg), RORC (gene 6097) (P51449 whole entry, looked up, the tested form may be a part): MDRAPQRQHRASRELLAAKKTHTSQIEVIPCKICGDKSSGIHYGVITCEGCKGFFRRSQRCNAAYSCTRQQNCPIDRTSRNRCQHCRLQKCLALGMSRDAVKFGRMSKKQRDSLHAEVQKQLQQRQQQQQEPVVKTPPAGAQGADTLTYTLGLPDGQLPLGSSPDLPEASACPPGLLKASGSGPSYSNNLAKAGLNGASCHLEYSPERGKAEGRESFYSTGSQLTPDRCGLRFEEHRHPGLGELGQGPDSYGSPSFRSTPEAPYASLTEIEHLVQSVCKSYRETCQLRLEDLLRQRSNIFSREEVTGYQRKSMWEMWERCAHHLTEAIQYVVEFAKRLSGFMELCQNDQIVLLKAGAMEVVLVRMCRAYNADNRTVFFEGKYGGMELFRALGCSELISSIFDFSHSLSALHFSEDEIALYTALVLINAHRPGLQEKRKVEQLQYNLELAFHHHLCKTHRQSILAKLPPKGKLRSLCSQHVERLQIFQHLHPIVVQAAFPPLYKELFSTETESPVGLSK
Chain of human Peroxisome Proliferator-activated Receptor delta (PPARd), PPARD (gene 5467) (Q03181 whole entry, looked up, the tested form may be a part): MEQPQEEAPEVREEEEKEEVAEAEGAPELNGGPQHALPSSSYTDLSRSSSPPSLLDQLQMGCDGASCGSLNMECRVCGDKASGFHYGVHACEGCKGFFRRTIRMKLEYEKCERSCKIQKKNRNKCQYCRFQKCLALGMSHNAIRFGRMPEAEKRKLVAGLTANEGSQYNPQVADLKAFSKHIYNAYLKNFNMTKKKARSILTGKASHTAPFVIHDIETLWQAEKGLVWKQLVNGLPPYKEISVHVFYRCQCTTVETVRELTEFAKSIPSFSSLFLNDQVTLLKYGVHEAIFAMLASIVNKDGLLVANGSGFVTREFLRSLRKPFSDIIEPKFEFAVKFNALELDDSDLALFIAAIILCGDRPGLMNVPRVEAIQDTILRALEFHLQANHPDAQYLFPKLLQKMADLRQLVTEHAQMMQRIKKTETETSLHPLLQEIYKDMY
Chain of Glucocorticoid receptor (Homo sapiens) (P04150 whole entry, looked up): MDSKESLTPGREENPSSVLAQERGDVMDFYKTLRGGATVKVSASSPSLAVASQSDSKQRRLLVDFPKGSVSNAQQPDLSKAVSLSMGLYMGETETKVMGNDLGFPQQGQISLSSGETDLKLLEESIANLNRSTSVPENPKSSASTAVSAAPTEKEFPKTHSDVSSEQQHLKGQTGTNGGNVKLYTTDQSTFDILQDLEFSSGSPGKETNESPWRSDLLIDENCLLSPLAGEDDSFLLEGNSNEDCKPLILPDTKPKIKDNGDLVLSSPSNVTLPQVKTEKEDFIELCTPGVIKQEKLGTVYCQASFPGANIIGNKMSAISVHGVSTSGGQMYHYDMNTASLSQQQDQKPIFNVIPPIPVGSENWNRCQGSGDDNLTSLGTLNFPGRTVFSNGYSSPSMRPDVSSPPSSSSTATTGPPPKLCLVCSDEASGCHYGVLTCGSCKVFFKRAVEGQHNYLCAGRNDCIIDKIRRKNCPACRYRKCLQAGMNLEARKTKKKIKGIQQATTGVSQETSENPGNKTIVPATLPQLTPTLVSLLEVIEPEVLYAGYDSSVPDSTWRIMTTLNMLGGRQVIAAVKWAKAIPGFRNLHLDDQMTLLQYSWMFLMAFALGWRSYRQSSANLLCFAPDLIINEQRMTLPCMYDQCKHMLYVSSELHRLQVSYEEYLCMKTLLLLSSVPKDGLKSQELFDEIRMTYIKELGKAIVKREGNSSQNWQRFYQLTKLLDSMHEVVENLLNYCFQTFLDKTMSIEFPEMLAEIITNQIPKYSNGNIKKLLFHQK

C=CCN(CC=C)C(=O)C(Cl)Cl
outcome [1]: inactive
outcome [2]: inactive
outcome [3]: inactive
outcome [4]: inactive
outcome [5]: inactive
outcome [6]: inactive
outcome [7]: inactive
outcome [8]: inactive
outcome [9]: inactive
outcome [10]: inactive

c1ccc2c(c1)CCCC2
outcome [11]: inactive
outcome [12]: inactive
outcome [1]: inactive
outcome [2]: inactive
outcome [3]: inactive
outcome [4]: inactive
outcome [5]: inactive
outcome [13]: inactive
outcome [14]: inactive
outcome [15]: inactive
outcome [16]: inactive
outcome [17]: inactive
outcome [8]: inactive
outcome [9]: inactive

CN1C[C@H](C(=O)N[C@]2(C)O[C@@]3(O)[C@@H]4CCCN4C(=O)[C@H](Cc4ccccc4)N3C2=O)C=C2c3cccc4[nH]cc(c34)C[C@H]21
outcome [11]: inactive
outcome [12]: inactive
AC50 [2]: 0.966 µM (active)
outcome [3]: inactive
outcome [4]: inactive
outcome [5]: inactive
outcome [13]: inactive
outcome [18]: inactive
outcome [17]: inactive
outcome [7]: inactive
AC50 [9]: 71.4 µM (active)
outcome [9]: inactive

C=CC(=O)OC
outcome [19]: inactive
outcome [12]: inactive
outcome [2]: inactive
outcome [4]: inactive
outcome [13]: inactive
outcome [14]: inactive
outcome [20]: inactive
outcome [18]: inactive
outcome [16]: inactive
outcome [17]: inactive
outcome [7]: inactive
outcome [8]: inactive

CCNCC
outcome [1]: inactive
outcome [2]: inactive
outcome [3]: inactive
outcome [4]: inactive
outcome [13]: inactive
outcome [20]: inactive
outcome [16]: inactive

CC(C)[C@@H](C(=O)O[C@@H](C#N)c1cccc(Oc2ccccc2)c1)c1ccc(Cl)cc1
outcome [4]: inactive
outcome [20]: inactive
outcome [18]: inactive
outcome [6]: inactive
outcome [7]: inactive
outcome [9]: inactive
outcome [10]: inactive

Oc1ccc(C2(c3ccc(O)cc3)c3ccccc3-c3ccccc32)cc1
outcome [11]: inactive
outcome [12]: inactive
outcome [1]: inactive
AC50 [2]: 5 µM (active)
outcome [4]: inactive
outcome [5]: inactive
outcome [20]: inactive
outcome [18]: inactive
AC50 [8]: 0.237 µM (active)
outcome [9]: inactive

Oc1ccc(Cl)cc1
outcome [19]: inactive
outcome [14]: inactive
outcome [20]: inactive
outcome [16]: inactive
outcome [17]: inactive
outcome [7]: inactive
outcome [9]: inactive
outcome [10]: inactive

Nc1ccc(Cl)c(Cl)c1
outcome [2]: inactive
outcome [13]: inactive
outcome [16]: inactive
outcome [17]: inactive
outcome [8]: inactive
outcome [9]: inactive
outcome [10]: inactive

CC(C)CCCCCCCOC(=O)c1ccccc1C(=O)OCCCCCCCC(C)C
outcome [12]: inactive
outcome [1]: inactive
outcome [2]: inactive
outcome [3]: inactive
outcome [4]: inactive
outcome [5]: inactive
outcome [15]: inactive
outcome [16]: inactive
outcome [10]: inactive

CCCCCc1cc(O)cc(O)c1
AC50 [12]: 155 µM (active)
AC50 [2]: 16 µM (active)
outcome [14]: inactive
outcome [20]: inactive
outcome [18]: inactive
outcome [6]: inactive
outcome [17]: inactive
outcome [9]: inactive

O=S(=O)(O)O
outcome [13]: inactive
outcome [20]: inactive
outcome [18]: inactive
outcome [10]: inactive

CCOC(=O)NC(=S)Nc1ccccc1NC(=S)NC(=O)OCC
outcome [19]: inactive
outcome [1]: inactive
outcome [2]: inactive
outcome [5]: inactive
outcome [14]: inactive
outcome [20]: inactive
outcome [18]: inactive
outcome [6]: inactive
outcome [15]: inactive
outcome [17]: inactive
outcome [8]: inactive
outcome [9]: inactive
outcome [10]: inactive
